Assay outcomes from PubChem.
Hits are enriched below; roughly 3.5% of the tested compounds scored in any of these assays.
Anthrax LF inh2 = Bacillus anthracis LF protease inhibitors, primary screen, biochemical, multiplex microsphere, MLPCN library; inhibition, % at 10 µM; multiplex microsphere protease cleavage assay; 0.12% of 360,000 active; Lethal factor (Bacillus anthracis), P15917; also: plate controls were buffer without enzyme for full effect and enzyme alone for no effect
Target sequence (P15917 whole entry, looked up): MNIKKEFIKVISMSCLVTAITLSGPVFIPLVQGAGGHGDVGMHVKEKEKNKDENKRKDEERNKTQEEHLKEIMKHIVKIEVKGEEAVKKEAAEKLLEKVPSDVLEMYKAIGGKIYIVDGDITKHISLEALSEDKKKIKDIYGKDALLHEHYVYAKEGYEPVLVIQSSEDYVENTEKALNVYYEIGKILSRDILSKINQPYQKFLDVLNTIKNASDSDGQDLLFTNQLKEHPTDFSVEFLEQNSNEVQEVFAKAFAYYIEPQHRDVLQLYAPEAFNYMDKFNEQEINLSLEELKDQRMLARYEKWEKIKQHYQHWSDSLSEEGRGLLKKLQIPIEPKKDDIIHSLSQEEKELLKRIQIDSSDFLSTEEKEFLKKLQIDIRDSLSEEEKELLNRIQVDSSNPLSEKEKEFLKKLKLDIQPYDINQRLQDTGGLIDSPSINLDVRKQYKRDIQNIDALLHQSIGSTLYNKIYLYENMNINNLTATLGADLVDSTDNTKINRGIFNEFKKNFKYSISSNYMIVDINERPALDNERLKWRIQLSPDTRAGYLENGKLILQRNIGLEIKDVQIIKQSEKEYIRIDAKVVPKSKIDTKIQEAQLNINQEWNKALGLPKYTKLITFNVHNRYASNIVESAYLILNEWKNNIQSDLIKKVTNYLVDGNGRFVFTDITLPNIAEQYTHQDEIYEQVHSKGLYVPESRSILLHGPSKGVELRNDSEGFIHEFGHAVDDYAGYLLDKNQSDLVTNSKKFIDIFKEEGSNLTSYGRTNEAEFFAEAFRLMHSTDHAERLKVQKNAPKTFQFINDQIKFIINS
BoNT-A LC inh2 = BoNT/A light chain protease inhibitors, primary screen, biochemical, flow cytometry, MLPCN library. inhibition, % at 10 µM. multiplex microsphere protease substrate cleavage. Botulinum neurotoxin type A light chain protease (Clostridium botulinum A str. ATCC 3502). 0.17% of 360,000 active. AID 588499, 2011; also: plate controls were buffer without enzyme for full effect and enzyme alone for no effect
BoNT-F LC inh = BoNT/F light chain protease inhibitors, primary screen, biochemical, flow cytometry, MLPCN library; inhibition, % at 10 µM; Botulinum neurotoxin type F light chain protease (Clostridium botulinum); Multiplex microsphere protease cleavage assay; 0.22% of 360,000 active; in the data active = inhibition above about 35%, passing the limit was not always enough; inconclusive = no clear call, values can overlap the other calls; also: plate controls were buffer without enzyme for full effect and enzyme alone for no effect
Autofluor counter = flagged as autofluorescent in microsphere protease counterscreen. fluorescence intensity (no concentration beside the values). 3.1% of 360,000 active. compound autofluorescence counterscreen, microsphere flow cytometry; stronger effect = higher value; in the data active = fluorescence intensity above about 16000; inconclusive = no clear call, values can overlap the other calls
Starred values were filed as active, the others as inactive; ? = inconclusive; ! = not confirmed by another sample. Rule as the data show it, unless noted: active = inhibition above about 30%; inconclusive = no clear call, values can overlap the other calls; inactive = below that.

SMILES | Anthrax LF inh2 | BoNT-A LC inh2 | BoNT-F LC inh | Autofluor counter
CCOC(=O)c1nn(-c2ccc3c(c2)OCCO3)cc1O | -3.5 | -0.4 | -3.6 | 3244
Cc1c(C(=O)Nc2ccc(F)cc2)oc2ccc(S(=O)(=O)N3CCCC3)cc12 | -8.9 | -0.4 | -9.9 | 4097
COc1ccc(N2CCN(C(=O)Cc3ccc(S(=O)(=O)N4CCOCC4)s3)CC2)cc1 | -1.8 | 0.2 | -2.5 | 3900
COC(=O)c1ccc(-n2c(C)cc(/C=N/n3cnnc3)c2C)cc1 | 0.2 | 0.9 | -0.2 | 3597
COc1ccc(NC(=O)c2ccccc2NC(=O)NC2CCCCC2)cc1 | -4.5 | 1.0 | -1.7 | 23203*
Cc1cnc(NC(=O)C2CC(=O)N(c3cccc(Cl)c3)C2)s1 (stereo not drawn) | -4.0 | -3.4 | 4.4 | 6370
CCOc1nc(C)ccc1-c1noc(-c2ccco2)n1 | -1.7 | 2.5 | 1.7 | 20107*
Cc1ccc(N(Cc2cc(=O)[nH]c3ccccc23)C(=O)c2ccco2)cc1 | -2.8 | -1.3 | 1.6 | 23679*
Cc1ccc(S(=O)(=O)N2CCC(=O)N([C@H](COCc3ccc(Cl)cc3)C(C)C)CC2)cc1 | -5.1 | -1.0 | -17.9 | 5002
O=C(CSc1ncccc1C(=O)O)Nc1ccc2c(c1)OCCO2 | 2.5 | 0.4 | -3.4 | 5903
CCOc1ccccc1C(=O)N(CN1CCCC1=O)c1cccc(Cl)c1 | -5.1 | ? | 1.4 | 21571*
N#Cc1cccc(C(c2nnnn2C2CCCC2)N2CCC(Cc3ccccc3)CC2)c1 (stereo not drawn) | -1.5 | -1.3 | -2.1 | 5535
C/C(N)=C(/C#N)C(=O)COC(=O)COc1ccc(Cl)cc1C | -2.7 | -0.5 | 1.8 | 21745*
COc1ccccc1N1CCN(Cc2ccc(Br)o2)CC1 | -2.6 | 1.8 | 0.9 | 22305*
CCOC(=O)N1CC=C2C(C#N)=C(N)C(C#N)(C#N)[C@H](c3ccc(OCC)c(OCC)c3)[C@H]2C1 | 0.4 | -1.9 | -3.1 | 20898*
O=C(c1ccccc1Br)N1CCN(c2ncccn2)CC1 | -5.5 | -2.4 | -8.2 | 3583
Cc1ccc(N2C(=O)C3C4C=CC(C4)C3C2=O)cc1C (stereo not drawn) | -3.7 | 1.8 | 2.2 | 22226*
CCn1c2ccccc2c2cc(NC(=O)CSc3nnc(-c4ccc(OC)cc4)n3N)ccc21 | -2.4 | -1.7 | -2.3 | 24502*
Cc1nc2ccc(NC(=O)c3ccc(N4C(=O)CCC4=O)cc3)cc2s1 | -1.7 | 0.3 | 3.1 | 4535
CCOCCCNC(=O)Cn1nc(Cc2ccncc2)c2ccccc2c1=O | -1.9 | -4.6 | 25.6 | 3735
O=C(NCCCN1CCCC1=O)c1ccc2c(c1)OCO2 | 1.2 | ? | 1.0 | 20949*
O=C1c2ccccc2S(=O)(=O)N1CC(O)COc1ccc(Cl)cc1 (stereo not drawn) | -2.1 | 1.2 | 0.3 | 3635
CCOC(=O)c1c(C)c(C(=O)NCCCOC(C)C)c(C)n1C | -6.5 | 2.4 | 2.4 | 19718*
Cc1cc(C(=O)N2CCN(C(c3ccccc3)c3ccccc3)CC2)no1 | -1.8 | -2.8 | -5.3 | 23268*
COc1ccc(CCNC(=O)C(C)n2nc(C)n3c(cc4occc43)c2=O)cc1OC (stereo not drawn) | 2.4 | -0.1 | 7.1 | 6489
SMILES | Anthrax LF inh2 | BoNT-A LC inh2 | BoNT-F LC inh | Autofluor counter
Cc1ccccc1CNC(=O)C(=O)Nc1nccs1 | -3.9 | -1.8 | -6.5 | 4166
Cc1cc2cc(CNC(=O)C3CC3)ccc2n1C | 26.9 | 18.3 | 6.0 | 13924
CC(=O)Nc1ccc(S(=O)(=O)N2CCN(c3cc4c(cc3[N+](=O)[O-])n(C)c(=O)n4C)CC2)cc1 | -7.6 | 6.9 | 6.6 | 21248*
COc1ccc(-c2nnc(-c3ccc(N)cc3)o2)cc1 | -5.7 | 1.0 | 7.2 | 9135
Cc1ccc(S(=O)(=O)Nc2ccc(C(=O)NCCCn3ccnc3)cc2)cc1[N+](=O)[O-] | -2.1 | -0.3 | 2.3 | 3473
C=CCn1c(SCC(=O)NC2CC2)nnc1-c1cccs1 | 1.8 | 1.1 | -7.2 | 5315
Cc1nnc(NC(=O)c2sc3nc(-c4cccs4)cc(C(F)(F)F)c3c2N)s1 | 10.9 | 10.0 | 25.7 | 14974
Cc1c(Cl)cccc1NC(=O)CSc1nnc(CCNC(=O)OC(C)(C)C)o1 | -0.9 | 1.8 | 3.7 | 22523*
CCc1ccccc1NC(=O)C(Cc1cccc(OC)c1OC)c1nn[nH]n1 (stereo not drawn) | -0.8 | 2.4 | 4.1 | 15651
CCCCNC(=O)c1ccc(CS(=O)(=O)c2ccc(OC)cc2)o1 | -3.3 | -0.1 | -0.2 | 6257
O=S(=O)(c1ccccc1)c1cnc(-c2cccnc2)nc1-c1ccc(Cl)c(Cl)c1 | -20.9 | 9.2 | 10.8 | 17469*
COc1ccccc1OCCOCCn1cnc2ccccc2c1=O | -0.9 | ? | 1.8 | 19899*
Cc1nc2ccccc2n1CC(O)Cn1c2ccccc2c2ccccc21 (stereo not drawn) | -3.6 | ? | 3.6 | 15620
Cc1ccc(S(=O)(=O)Cc2ccc(C(=O)N3CCN(c4ccccn4)CC3)o2)cc1 | -7.9 | -0.2 | 1.5 | 5465
CCN(CC)CCn1c(NC(=O)c2ccccc2O)nc2ccccc21 | -15.8 | 0.2 | -3.8 | 3247
NC(=O)c1cccc(CC(=O)c2ccccc2)c1 | -4.7 | ? | ? | 5051
COc1ccccc1C(=O)Nc1ccc2c(c1)OCO2 | -1.0 | 1.2 | -1.5 | 23284*
CCOc1ccc(C(CC(=O)O)NC(=O)c2ccco2)cc1 (stereo not drawn) | -6.8 | ? | 2.6 | 19729*
COc1cccc(/C=N/Nc2ncnc3scc(-c4ccccc4)c23)c1OC | 0.5 | 2.3 | -1.6 | 21674*
CN(CC(=O)NNC(=O)Cc1ccccc1F)S(=O)(=O)c1ccc(Cl)cc1 | 1.3 | 0.2 | -2.7 | 4260
Cc1ccc(S(=O)(=O)N2CCCN(S(=O)(=O)c3ccc(C)c(C)c3)CC2)cc1C | -7.1 | -1.9 | -3.3 | 16751*
CCS(=O)(=O)N1Cc2ccccc2CC1C(=O)Nc1ccc(C)cc1 (stereo not drawn) | -0.5 | 0.8 | -1.2 | 22120*
Cn1nc(C(F)(F)F)c(-c2cccc(C(F)(F)F)c2)c1NC(=O)c1ccco1 | -1.8 | -0.9 | -2.5 | 6253
Cc1cc(C)c2c(CN3CCN(CCO)CC3)cc(=O)oc2c1 | 0.2 | -0.5 | -0.8 | 23234*
O=C(NCc1cccnc1)c1cc2ccccc2oc1=O | -1.4 | 0.6 | 0.8 | 22899*
CCOC(=O)c1c(CN2CCCCC2)oc2ccc(OC)cc12 | -0.3 | 0.6 | -0.2 | 19520*!
CC(NC(=O)C(Cc1ccccc1)NC(=O)c1ccccc1)C(=O)O (stereo not drawn) | -0.8 | ? | -1.2 | 22982*
CCCCCn1c(SCC(=O)OCC)nc2cc(C(=O)N3CCC(C(N)=O)CC3)ccc2c1=O | -1.1 | 1.2 | 1.6 | 21996*
CCOC(=O)c1ccc(NC(=O)C(C)NS(=O)(=O)c2ccc(OC)cc2)cc1 (stereo not drawn) | 1.7 | 0.2 | -1.3 | 16181*
